Here are results for five molecules from PubChem BioAssay (NCI).

About 83,000 compounds went through this panel and 20% of them were active in at least one assay; those are over-represented in the sample as a whole.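 Single-dose data. Exposure time 48 hours. Values below 10 considered active.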 A number with no mark means an inactive call. Calls of active or inactive are those of the source.

The test system of this test is MDA-MB-468 breast. The experiment in a line: NCI-60 one-dose screen, 48 h (100 = growth as untreated, 0 = no growth, -100 = all killed). Particulars: 10 µM unless noted.
Consider `COc1cc2c3c(n(CCCNC4CCCC4)c(=O)c2cc1OC)-c1cc2c(cc1C3=O)OCO2`, for which the growth was 70.9%. To `CCOC(=O)c1cc(C(=O)c2ccc(Br)cc2)n2ccc(/C=C/c3cc[n+](CC(=O)c4ccc(OC)cc4)cc3)cc12` belongs 66.4%. As to `N#Cc1ncc(-c2ccc(C(F)(F)F)cc2)c(NC2CCCCCC2)n1`, the growth is -8.28% (active). Take `CN(C)CCn1cc(-c2ccc3c(Nc4ccc(CC(=O)Nc5cccc(F)c5)cc4)ncnc3c2)cn1`: the growth was -82.9% [30 µM] (active). With `ClC1c2ccccc2CCc2ccccc21`, the growth is 111%.
